Measured values as given in PubChem BioAssay (NCATS).
Records with an inconclusive call do not appear. Calls of active or inactive are those of the source. Unless noted, calls follow the shape of the dose curve; as a rule, active = well fitted curve in either direction with a large enough effect (not every such curve was filed as active); inconclusive = small, poorly fitted or top-dose-only effect, or another doubt; inactive = flat fitted curve, though single readings scatter.

Key:
[1] = AP1 Signaling Pathway (AID 357); settings: ME-180 AP-1-bla reporter, EGF-induced, beta-lactamase ratio, 5 h;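 also: ME-180 reporter cells stimulated with EGF at its EC50 level; % is scaled to controls: 0 for no effect and ±100 for the full control effect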
Outline: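 Read-out was the 460nm/530nm emission ratio (excitation 405nm) after CCF4 loading for 2.5 hours at room temperature. Cells carried an AP-1-driven beta-lactamase reporter, were stimulated with EC50 EGF plus compound for 5 hours, and AC50 values came from titrations.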

[2] = molecular target: Cytochrome P450 1A2 (Homo sapiens) (UniProt P05177); assay: p450-cyp1a2 (AID 410; calls by dose curve; also: potency is read from the fitted curve at half-maximal effect;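 as to activity change, negative = inhibition: -100% = full effect of reference inhibitor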)
Outline: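 Human CYP1A2 (20nM) demethylated Luciferin-ME at its Km (100uM) in 100mM KPO4. After 10 min compound preincubation, NADPH regeneration ran the reaction 60 min at room temperature. Luciferin was read by luminescence, normalized to 57 uM furafylline.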

[3] = NFAT Signaling Pathway (AID 444); settings: Jurkat NFAT-bla M1, carbachol, beta-lactamase ratio, 5 h; at 7.69 µM (top of the series) unless noted;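 also: carbachol stimulus at about its EC50 of 1 µM final; % is scaled to controls: 0 for no effect and ±100 for the full control effect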
Outline: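 Jurkat cells with NFAT-driven β-lactamase reporter and co-expressed M1 receptor, stimulated with carbachol (final 1 uM, ~EC50), compound titration, 5 h at 37 °C. CCF4 loaded 1 h at RT; 460/530 nm ratio gave %activity and AC50.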

[4] = Stat Signaling Pathway (AID 446); settings: ME-180 SIE beta-lactamase reporter, IL-6 stimulated, 5 h;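 also: ME-180 cervical cancer cells given 40 pM IL-6 alongside compound; SIE-controlled beta-lactamase reporter measured as 460/530 nm FRET emission ratio; % is scaled to controls: 0 for no effect and ±100 for the full control effect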
Outline: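 Reporter line: ME-180 cervical carcinoma, SIE-beta-lactamase. Treatment: compound with 40 pM IL-6, 5 hrs, 37 C, in low-serum OPTI-MEM with 10 mM HEPES pH 7.3. Detection: 460/530 nm fluorescence.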

[5] = molecular target: Glucocorticoid receptor (Homo sapiens) (UniProt P04150); assay: GR-GFP Redistribution (AID 450;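 active = compounds whose dose series gives a full or clear partial fitted curve of increased nuclear translocation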; also: potency is read from the fitted curve at half-maximal effect); settings: U2OS GR-GFP nuclear translocation, laser cytometry, 2 h
[6] = molecular target: Glucocorticoid receptor (Homo sapiens) (UniProt P04150); assay: GR-EFC Redistribution (AID 451; calls by dose curve; also: potency is read from the fitted curve at half-maximal effect); settings: CHO-K1 GR-EFC translocation, beta-gal luminescence, 2 h
Outline: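 CHO-K1 cells expressing nuclear EA and GR-ED fragments of b-gal; compounds titrated up to 46 uM final, 2 h at 37 C. GR nuclear translocation read as complemented b-gal luminescence after 1 h RT detection.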

[7] = molecular target: Mitogen-activated protein kinase 10 (Mus musculus) (UniProt Q61831); assay: JNK3 AlphaScreen Assay (AID 530);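 also: kinase came from lysate of stimulated human HepG2 cells; signal reports phosphorylation of biotinylated GST-cJun 1-79 at Ser73 with 10 µM ATP; % is scaled to controls: 0 for no effect and ±100 for the full control effect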
Outline: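 qHTS format: compounds tested as titrations against IL-1beta/TNF-alpha-activated HepG2 lysate JNK3 with biotin-GST-cJun substrate and 10 uM ATP at room temperature. Loss of anti-phospho-cJun AlphaScreen signal indicates inhibition.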

[8] = molecular target: 3',5'-cyclic-AMP phosphodiesterase 4B (Homo sapiens) (UniProt Q07343); assay: qHTS Assay for Inhibitors of PDE-IV (AID 607; active = well fitted activation curve with a large enough effect in the main read-out, with a control signal flat, not every such curve was filed as active; also: % of control where 0% means no effect)
Outline: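 Cell-based read-out of cAMP via a modified cyclic nucleotide-gated channel and membrane potential dye (535/590 nm) in HEK293 cells expressing PDE4 endogenously. Compounds tested up to 22.9 uM final; 100 uM RO 20-1724 reference.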

[9] = molecular target: Guanine nucleotide-binding protein G(i) subunit alpha-1 (Homo sapiens) (UniProt P63096); assay: qHTS Assay for Inhibitors of RGS12 GoLoco Motif Activity (Green Fluorophore) (AID 879; active = well fitted curve in the direction sought with a large enough effect; an effect the other way counts as inactive or inconclusive;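 also: 0% = labeled peptide with Gαi1 and full inhibition = labeled peptide alone without protein; negative values mean loss of peptide binding seen as reduced polarization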)
Outline: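 Fluorescence polarization assay: 50 nM Gαi1 with 10 nM FITC-labeled RGS12 GoLoco peptide in 10 mM Tris pH 7.5, 150 mM NaCl, 0.1 mM GDP, 0.05% NP40, 10 min at room temperature with compound.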

[10] = qHTS Assay for Identification of Small Molecule Antagonists for NFkB Signaling Pathway (AID 895; active = well fitted inhibition curve with a large enough effect in the signal ratio, with a control signal flat, not every such curve was filed as active; the % refers to the signal ratio; also: % is scaled to controls: 0 for no effect and ±100 for the full control effect)
Outline: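 ME-180 NFkB-bla cells (beta-lactamase under NFkB response element), plated overnight, treated with compound then 10 pM TNF alpha (about EC50) for 5 hrs at 37 C. LiveBLAzer FRET read at 460/530 nm emission, 405 nm excitation.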

[11] = qHTS Assay for Identification of Small Molecule Agonists for Thrombopoietin (TPO) Signaling Pathway (AID 917; active = well fitted curve in the direction sought with a large enough effect; an effect the other way counts as inactive or inconclusive; also: % is scaled to controls: 0 for no effect and ±100 for the full control effect)
Outline: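 IL-3-dependent murine pro-B Ba/F3 cells, stably transfected with human TPO receptor and GpIIb-promoter luciferase, are incubated 24 hrs at 37 C with test compound and 26 pM TPO; luciferase signal is read after 10 min at room temperature.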

[12] = molecular target: Pyruvate kinase (Leishmania mexicana) (UniProt Q27686); assay: qHTS Validation Assay for Inhibitors of Leishmania Mexicana Pyruvate Kinase (AID 945; active = well fitted curve in the direction sought with a large enough effect; an effect the other way counts as inactive or inconclusive;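 also: 0% = DMSO only neutral control wells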)
Outline: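 Pyruvate kinase activity of E451W LmPYK (0.2 nM) was followed as ATP output after 1 h at room temperature with 0.5 mM PEP and 0.1 mM ADP, detected by PKLight luminescence.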

[13] = molecular target: Pyruvate kinase PKM (Homo sapiens) (UniProt P14618); assay: qHTS Assay for Activators of Human Muscle Pyruvate Kinase (AID 954; active = well fitted curve in the direction sought with a large enough effect, not every such curve was filed as active;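 also: 0% = uninhibited enzyme and -100% = no enzyme or full thiadiazolimine inhibition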)
Outline: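 Human PKM2 activity is measured as ATP generation, detected by luciferase-coupled luminescence. The enzyme (0.1 nM) acts on 0.5 mM PEP and 0.1 mM ADP for 1 h at ambient temperature; data are normalized to uninhibited and full-inhibition wells.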

[14] = molecular target: Alpha-galactosidase A (Homo sapiens) (UniProt P06280); assay: Counterscreen for Glucocerebrosidase Inhibitors: qHTS Assay for Human alpha-Galactosidase at pH 4.5 (AID 992; active = well fitted curve in the direction sought with a large enough effect; an effect the other way counts as inactive or inconclusive; also: 0% is about no effect)
Outline: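 Quantitative HTS: compounds tested from 0.7 nM up to 77 uM against 2 nM enzyme with 80 uM 4-MU alpha-D-galactopyranoside. The 20 min room-temperature reaction is stopped with 1M NaOH/1M glycine, pH 10.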

[15] = molecular target: Muscarinic acetylcholine receptor M1 (Rattus norvegicus) (UniProt P08482); assay: qHTS Assay for Antagonists of Acetylcholine Muscarinic M1 Receptor: Measurement of IP-One Response (AID 944; active = well fitted curve in the direction sought with a large enough effect; an effect the other way counts as inactive or inconclusive; also: nearly all actives have a fitted effect of over 75% in size)
Outline: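 CHO cells expressing rat M1 receptor, recovered overnight, were pre-incubated 10 min with compound, then stimulated 30 min with carbachol at EC80 (200 nM) in LiCl-containing buffer, pH 7.4. IP1 accumulation was read by HTRF (620/665 nm).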

[16] = at 7.69 µM (top of the series) unless noted

Sequence of Glucocorticoid receptor (Homo sapiens) (P04150 whole entry, looked up, the tested form may be a part): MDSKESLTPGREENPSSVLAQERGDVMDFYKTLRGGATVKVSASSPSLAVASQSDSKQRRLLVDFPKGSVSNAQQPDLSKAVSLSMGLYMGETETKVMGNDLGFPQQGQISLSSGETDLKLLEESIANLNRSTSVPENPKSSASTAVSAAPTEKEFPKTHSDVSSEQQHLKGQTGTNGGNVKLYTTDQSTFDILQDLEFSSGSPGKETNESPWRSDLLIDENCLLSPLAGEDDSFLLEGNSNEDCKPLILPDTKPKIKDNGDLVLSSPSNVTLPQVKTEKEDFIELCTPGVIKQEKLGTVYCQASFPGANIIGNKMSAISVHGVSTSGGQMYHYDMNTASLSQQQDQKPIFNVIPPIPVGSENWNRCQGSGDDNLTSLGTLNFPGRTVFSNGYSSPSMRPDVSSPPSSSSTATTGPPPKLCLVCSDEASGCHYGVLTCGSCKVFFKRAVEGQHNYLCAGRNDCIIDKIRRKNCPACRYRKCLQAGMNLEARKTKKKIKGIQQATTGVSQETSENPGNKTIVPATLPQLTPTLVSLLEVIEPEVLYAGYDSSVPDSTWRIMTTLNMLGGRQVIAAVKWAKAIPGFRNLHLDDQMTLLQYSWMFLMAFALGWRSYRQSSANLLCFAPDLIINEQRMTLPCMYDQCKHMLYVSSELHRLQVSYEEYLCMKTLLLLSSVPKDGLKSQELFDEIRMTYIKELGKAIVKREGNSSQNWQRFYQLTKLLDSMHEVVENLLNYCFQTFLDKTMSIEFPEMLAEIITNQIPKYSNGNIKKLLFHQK
Sequence of 3',5'-cyclic-AMP phosphodiesterase 4B (Homo sapiens) (Q07343 whole entry, looked up): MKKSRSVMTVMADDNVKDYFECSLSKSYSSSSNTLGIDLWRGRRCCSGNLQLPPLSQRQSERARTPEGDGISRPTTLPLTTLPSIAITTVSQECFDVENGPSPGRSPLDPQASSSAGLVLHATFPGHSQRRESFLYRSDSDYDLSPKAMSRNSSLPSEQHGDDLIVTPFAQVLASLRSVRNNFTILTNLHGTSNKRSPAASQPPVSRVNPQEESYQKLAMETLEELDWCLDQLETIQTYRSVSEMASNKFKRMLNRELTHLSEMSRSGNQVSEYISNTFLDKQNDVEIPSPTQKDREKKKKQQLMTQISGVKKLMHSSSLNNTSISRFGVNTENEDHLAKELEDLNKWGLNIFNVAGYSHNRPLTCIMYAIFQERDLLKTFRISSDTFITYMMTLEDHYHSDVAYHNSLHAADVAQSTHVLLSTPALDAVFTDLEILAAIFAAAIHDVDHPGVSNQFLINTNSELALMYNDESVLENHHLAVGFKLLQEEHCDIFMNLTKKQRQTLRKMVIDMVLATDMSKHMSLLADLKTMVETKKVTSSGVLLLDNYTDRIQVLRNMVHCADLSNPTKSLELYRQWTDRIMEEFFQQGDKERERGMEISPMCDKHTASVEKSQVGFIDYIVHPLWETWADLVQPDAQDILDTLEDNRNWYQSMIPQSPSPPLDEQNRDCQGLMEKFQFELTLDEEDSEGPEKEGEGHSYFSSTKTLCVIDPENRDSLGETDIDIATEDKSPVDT
Sequence of Cytochrome P450 1A2 (Homo sapiens) (P05177 whole entry, looked up): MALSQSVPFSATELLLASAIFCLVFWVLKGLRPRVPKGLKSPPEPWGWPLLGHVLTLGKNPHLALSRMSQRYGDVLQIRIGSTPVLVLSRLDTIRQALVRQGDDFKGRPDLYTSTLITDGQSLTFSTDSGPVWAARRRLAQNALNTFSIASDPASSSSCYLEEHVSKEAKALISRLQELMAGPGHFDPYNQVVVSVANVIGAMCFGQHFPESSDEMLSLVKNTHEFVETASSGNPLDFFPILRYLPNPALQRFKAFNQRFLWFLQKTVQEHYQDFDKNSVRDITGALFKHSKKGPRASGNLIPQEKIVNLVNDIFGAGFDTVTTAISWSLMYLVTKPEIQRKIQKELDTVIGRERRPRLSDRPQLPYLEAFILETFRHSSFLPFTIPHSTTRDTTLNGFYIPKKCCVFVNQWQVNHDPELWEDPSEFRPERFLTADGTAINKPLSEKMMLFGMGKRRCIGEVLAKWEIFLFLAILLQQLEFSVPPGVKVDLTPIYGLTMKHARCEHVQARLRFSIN
Sequence of Pyruvate kinase PKM (Homo sapiens) (P14618 whole entry, looked up): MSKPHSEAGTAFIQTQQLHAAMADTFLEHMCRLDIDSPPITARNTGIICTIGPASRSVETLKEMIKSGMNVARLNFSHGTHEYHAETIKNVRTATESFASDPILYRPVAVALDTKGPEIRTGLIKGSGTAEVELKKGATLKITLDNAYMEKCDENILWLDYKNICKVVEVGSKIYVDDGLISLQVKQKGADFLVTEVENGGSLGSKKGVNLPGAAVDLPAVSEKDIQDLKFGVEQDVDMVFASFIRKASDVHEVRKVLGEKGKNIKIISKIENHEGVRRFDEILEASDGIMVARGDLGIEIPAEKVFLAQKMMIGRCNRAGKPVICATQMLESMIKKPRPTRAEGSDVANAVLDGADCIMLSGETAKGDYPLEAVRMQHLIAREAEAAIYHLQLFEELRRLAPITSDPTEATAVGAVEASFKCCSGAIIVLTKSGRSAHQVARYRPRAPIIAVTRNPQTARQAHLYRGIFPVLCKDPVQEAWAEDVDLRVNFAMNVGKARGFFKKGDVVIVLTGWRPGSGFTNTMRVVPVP
Sequence of Guanine nucleotide-binding protein G(i) subunit alpha-1 (Homo sapiens) (P63096 whole entry, looked up): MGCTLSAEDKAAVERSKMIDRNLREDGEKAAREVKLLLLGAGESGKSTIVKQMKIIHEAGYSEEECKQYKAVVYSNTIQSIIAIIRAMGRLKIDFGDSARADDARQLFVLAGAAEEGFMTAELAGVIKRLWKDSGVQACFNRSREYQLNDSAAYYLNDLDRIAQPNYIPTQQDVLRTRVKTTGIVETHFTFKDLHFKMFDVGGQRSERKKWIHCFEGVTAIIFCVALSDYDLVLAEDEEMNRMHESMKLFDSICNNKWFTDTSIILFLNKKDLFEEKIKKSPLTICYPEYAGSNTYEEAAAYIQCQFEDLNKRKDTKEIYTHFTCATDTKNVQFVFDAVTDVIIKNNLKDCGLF
Sequence of Alpha-galactosidase A (Homo sapiens) (P06280 whole entry, looked up): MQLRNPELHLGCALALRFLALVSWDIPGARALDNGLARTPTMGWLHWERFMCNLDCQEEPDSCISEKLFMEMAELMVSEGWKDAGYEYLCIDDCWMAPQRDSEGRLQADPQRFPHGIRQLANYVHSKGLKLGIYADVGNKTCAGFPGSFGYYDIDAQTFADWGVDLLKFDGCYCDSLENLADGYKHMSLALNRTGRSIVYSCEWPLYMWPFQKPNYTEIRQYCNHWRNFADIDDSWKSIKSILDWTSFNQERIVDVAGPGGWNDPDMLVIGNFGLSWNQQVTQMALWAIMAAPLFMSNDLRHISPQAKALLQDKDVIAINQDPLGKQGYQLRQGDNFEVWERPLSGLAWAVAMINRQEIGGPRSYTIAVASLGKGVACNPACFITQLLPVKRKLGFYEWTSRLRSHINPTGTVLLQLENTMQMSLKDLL
Sequence of Pyruvate kinase (Leishmania mexicana) (Q27686 2-499 E452W): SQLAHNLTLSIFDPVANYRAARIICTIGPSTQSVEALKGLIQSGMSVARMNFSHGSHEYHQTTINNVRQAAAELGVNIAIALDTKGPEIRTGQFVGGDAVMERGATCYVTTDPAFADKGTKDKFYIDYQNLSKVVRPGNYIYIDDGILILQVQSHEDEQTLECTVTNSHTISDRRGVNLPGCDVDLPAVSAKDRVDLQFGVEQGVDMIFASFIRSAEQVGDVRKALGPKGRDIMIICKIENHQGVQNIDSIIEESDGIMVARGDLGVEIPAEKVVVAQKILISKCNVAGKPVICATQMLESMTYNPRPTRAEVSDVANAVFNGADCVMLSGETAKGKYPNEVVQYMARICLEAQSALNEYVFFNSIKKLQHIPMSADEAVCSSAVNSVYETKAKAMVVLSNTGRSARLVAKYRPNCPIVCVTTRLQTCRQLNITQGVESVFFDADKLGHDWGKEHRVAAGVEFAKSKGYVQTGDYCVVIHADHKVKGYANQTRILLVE
Sequence of Muscarinic acetylcholine receptor M1 (Rattus norvegicus) (P08482 whole entry, looked up): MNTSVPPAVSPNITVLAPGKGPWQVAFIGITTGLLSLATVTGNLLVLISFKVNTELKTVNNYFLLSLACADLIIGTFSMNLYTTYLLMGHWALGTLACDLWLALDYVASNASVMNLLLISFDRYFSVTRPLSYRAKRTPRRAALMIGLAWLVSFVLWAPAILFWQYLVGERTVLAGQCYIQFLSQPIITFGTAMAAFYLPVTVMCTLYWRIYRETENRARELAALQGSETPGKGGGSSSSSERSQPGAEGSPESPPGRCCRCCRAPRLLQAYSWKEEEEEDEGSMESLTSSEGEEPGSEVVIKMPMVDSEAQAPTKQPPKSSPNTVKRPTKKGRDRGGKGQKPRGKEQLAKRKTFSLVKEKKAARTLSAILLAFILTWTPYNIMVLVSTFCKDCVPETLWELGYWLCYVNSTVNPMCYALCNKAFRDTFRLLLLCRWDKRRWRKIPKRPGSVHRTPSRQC

O=C(O)CCCC[C@H]1CCSS1
inactive: activity change, negative = inhibition [1, 16] -4.68% [at 38 µM] | Potency [2] | activity change, negative = inhibition [3] -1.58% [at 38 µM] | activity, negative = inhibition [4, 16] -7.28% [at 38 µM] | Potency [5] > 46 µM | Potency [6] > 46 µM | Potency [7] | Potency [8] | outcome [9] | Potency [10] | outcome [11] | outcome [12] | outcome [13] | outcome [14]

C(=C/c1ccccc1)/CN1CCN(C(c2ccccc2)c2ccccc2)CC1
inactive: activity change, negative = inhibition ([1]; at 17.2 µM (top of the series)) -10.7% | activity change, negative = inhibition ([1]; at 38 µM (top of the series)) -3.02% | activity, negative = inhibition ([4]; at 17.2 µM (top of the series)) -6.97% | activity, negative = inhibition ([4]; at 38 µM (top of the series)) 12.7% | Potency [7] | Potency [8]

CSc1ccc(NC(=O)Nc2cc(C)ccn2)cc1
inactive: activity change, negative = inhibition [1, 16] 0.23% | activity change, negative = inhibition [3] -18.9% | activity, negative = inhibition [4, 16] -7.77% | Potency [5] > 46 µM | Potency [6] > 9.22 µM | Potency [7] | Potency [8]
active: Potency [2] 0.501 µM

Cc1cc(O)c(C(C)C)cc1C1(c2cc(C(C)C)c(O)cc2C)OC(=O)c2ccccc21
inactive: Potency [5] > 46 µM | Potency [6] > 9.22 µM | Potency [7] | Potency [8]

C[C@H](CN(C)C)C(=O)c1ccccc1C(=O)O
inactive: activity change, negative = inhibition [1, 16] -1.25% | Potency [2] | activity change, negative = inhibition [3] -1.83% | activity, negative = inhibition [4, 16] 14.8% | Potency [5] > 46 µM | Potency [6] > 9.22 µM | Potency [7] | Potency [8]

C[N+]1(NCC[N@@+]2(C)CCc3ccccc3C2)CCCCC1
inactive: activity change, negative = inhibition [1, 16] -4.59% | Potency [2] | activity change, negative = inhibition [3] -23.2% | activity, negative = inhibition [4, 16] 7.24% | Potency [5] > 46 µM | Potency [6] > 9.22 µM | Potency [7] | Potency [8]

CC(C)N(Cc1ccccc1)S(=O)(=O)c1n[nH]c(C(C)(C)C)n1
inactive: activity change, negative = inhibition [1, 16] -0.248% | Potency [2] | activity change, negative = inhibition [3] 4.29% | activity, negative = inhibition [4, 16] -2.12% | Potency [5] > 46 µM | Potency [6] > 9.22 µM | Potency [7]

OCCCNc1ncnc2[nH]ncc12
inactive: activity change, negative = inhibition [1, 16] 7.33% | activity change, negative = inhibition [3] 0.588% | activity, negative = inhibition [4, 16] -7.35% | Potency [5] > 46 µM | Potency [6] > 9.22 µM | Potency [7] | Potency [8]
active: Potency [2] 6.31 µM

COC(=O)CC[C@@H](C)[C@@H]1CC[C@@H]2[C@@H]3CC[C@H]4C[C@@H](O)CC[C@@]4(C)[C@@H]3CC[C@]21C
inactive: activity, negative = inhibition [4, 16] 23.8% | Potency [5] > 46 µM | Potency [6] > 9.22 µM | Potency [7] | Potency [8]

CN1CCc2cc(Cl)c(O)cc2[C@H](c2ccccc2)C1
inactive: activity change, negative = inhibition [1, 16] 15.7% [at 38 µM] | activity change, negative = inhibition [3] -3.81% [at 38 µM] | activity, negative = inhibition [4, 16] 19.6% [at 38 µM] | Potency [5] > 46 µM | Potency [6] > 46 µM | Potency [7] | Potency [8] | outcome [9] | Potency [15] | outcome [12] | outcome [13] | outcome [14]
active: Potency [2] 31.6 µM
